From PubChem BioAssay (NCATS)
Records with an inconclusive call do not appear. A call without a number means that no potency is given here. Calls of active or inactive are those of the source. The call rests on the fitted dose curve; in most records, active means well fitted inhibition curve with a large enough effect; inconclusive means small, poorly fitted or top-dose-only effect; inactive means flat fitted curve, though single readings scatter.

What was measured:
[1] = test system: Zika virus NS2B-NS3 protease; test: Primary screen GU AMC qHTS for Zika virus inhibitors (AID 1347154)
In short: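 Unlinked Zika NS2B hydrophilic domain/NS3 protease domain noncovalent complex (25 nM final) in 10 mM Tris-HCl pH 8.0, 0.01% Tween 20, with AMC peptide substrate. Fluorescence (ex 340, em 450 nm) change over 15 min, room temperature; percent inhibition fitted to 4-parameter Hill equation.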

[2] = Confirmatory screen GU Rhodamine qHTS for Zika virus inhibitors qHTS (AID 1347157); settings: purified enzyme assay, Rhodamine110 substrate fluorescence, 15 min; further: potency means the concentration at half of the fitted maximal effect
In short: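 Percent inhibition derives from the 15-min fluorescence change (ex 480, em 540 nm), normalized to no-enzyme and no-inhibitor wells. Reactions contained 25 nM NS2B-NS3 complex and 1.5 microM substrate in 10 mM Tris-HCl pH 8.0.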
Further: nearly all actives have a fitted effect of over 70% in size.

Q: Which Potency [1] does the source give for NC(=O)NNc1ccccc1 here?
A: The Potency was “inactive”.

Q: Which Potency [1] does the source give for CC[C@@]1(c2ccccc2)NC(=O)N(C)C1=O here?
A: The Potency was “inactive”.

Q: For CC1=C(C/C=C(\C)CCC[C@H](C)CCC[C@H](C)CCCC(C)C)C(=O)c2ccccc2C1=O, which Potency [1] is on record?
A: The Potency was “inactive”.

Q: For Cc1cc2c(cc1S(N)(=O)=O)S(=O)(=O)CCC2, which Potency [1] is on record?
A: Its Potency is “inactive”.

Q: For CCCCN(CCCC)CCCOC(=O)c1ccc(N)cc1, which Potency [1] is on record?
A: Its Potency is “inactive”.

Q: Which Potency [1] does the source give for O=S(=O)(O)c1cc(I)c(O)c2ncccc12 here?
A: Its Potency is “inactive”.

Q: Which Potency [1] does the source give for NCCNCCNCCN here?
A: The Potency was “inactive”.

Q: Which Potency [1] does the source give for COc1cc(C)c(Cc2cnc(N)nc2N)cc1OC here?
A: Its Potency is “inactive”.

Q: With Oc1cccc(O)c1 as the compound, how does the Potency [1] read?
A: Its Potency is “inactive”.

Q: For NCCNCCNCCNCCN, which activity change, negative = inhibition [1] is on record?
A: The activity change, negative = inhibition was -0.671% [at 6.83 µM] (inactive).

Q: With COc1ccc2cc1Oc1cc3c(cc1OC)CC[N+](C)(C)[C@H]3Cc1ccc(cc1)Oc1c(OC)c(OC)cc3c1[C@@H](C2)[N+](C)(C)CC3 as the compound, how does the Potency [1] read?
A: The Potency was “inactive”.

Q: Which Potency [1] does the source give for CCCCCCCCCCCCCCCCCCOCC(O)CO (stereo unspecified) here?
A: The Potency was “inactive”.

Q: Which Potency [1] does the source give for CCCCCCCCCCCCOS(=O)(=O)O here?
A: The Potency was “inactive”.

Q: Which Potency [1] does the source give for Cc1ncc([N+](=O)[O-])n1CC(O)CCl (stereo unspecified) here?
A: The Potency was “inactive”.

Q: Which Potency [1] does the source give for CCOC(=O)c1ccc(O)cc1 here?
A: The Potency was “inactive”.

Q: Which Potency [2] does the source give for COc1ccc2c(c1)C(=O)N(CCc1ccc(S(=O)(=O)NC(=O)NC3CCCCC3)cc1)C(=O)C2(C)C here?
A: Its Potency is 27.8 µM (active).
